{
  "source": "the antibiotic and cytotoxicity screens of Wong et al. (2023)",
  "note": "The campaign covered roughly 39,000 compounds. About 3,300 (8.5%) were called active. This excerpt belongs to a sample that is enriched for actives.",
  "data": [
    {"system": "HepG2", "test": "cytotoxicity call (relative viability < 0.9)", "settings": "10 µM", "values": [
      {"molecule": "C[C@@H]1CN([C@H](C)CO)C(=O)Cc2cc(NC(=O)Nc3ccc(F)cc3)ccc2O[C@@H]1CN(C)Cc1ccc(Oc2ccccc2)cc1", "cytotoxicity call": "active"},
      {"molecule": "COc1cccc(C#Cc2ccc3c(c2)O[C@@H](CN(C)C(=O)CN2CCOCC2)[C@H](C)CN([C@H](C)CO)S3(=O)=O)c1", "cytotoxicity call": "inactive"},
      {"molecule": "CN1CCN(C(=O)C[C@@H]2CC[C@@H](NC(=O)Cc3ccccn3)[C@@H](CO)O2)CC1", "cytotoxicity call": "inactive"},
      {"molecule": "C[C@@H]1CCCCO[C@@H](CN(C)Cc2ccc(Cl)c(Cl)c2)[C@@H](C)CN([C@@H](C)CO)C(=O)c2cc(NC(=O)NC3CCCCC3)ccc2O1", "cytotoxicity call": "active"},
      {"molecule": "COc1cccc(S(=O)(=O)N[C@H]2C=C[C@H](CC(=O)NC3CCC3)O[C@@H]2CO)c1", "cytotoxicity call": "inactive"},
      {"molecule": "COc1ccc(S(=O)(=O)N(C)C[C@H]2OCCCC[C@@H](C)Oc3ccc(NC(=O)c4ccccc4)cc3C(=O)N([C@@H](C)CO)C[C@H]2C)cc1", "cytotoxicity call": "inactive"},
      {"molecule": "C[C@@H]1CCCCO[C@H](CN(C)S(=O)(=O)c2cn(C)cn2)[C@@H](C)CN([C@@H](C)CO)C(=O)c2cc(NS(=O)(=O)c3cccs3)ccc2O1", "cytotoxicity call": "inactive"},
      {"molecule": "C[C@H](CO)N1C[C@H](C)[C@H](CN(C)Cc2ccc(Oc3ccccc3)cc2)Oc2ccc(NC(=O)CCCN(C)C)cc2C1=O", "cytotoxicity call": "active"},
      {"molecule": "C[C@H](CO)N1C[C@H](C)[C@@H](CN(C)S(=O)(=O)c2cccs2)Oc2ccc(NC(=O)Cc3ccccc3)cc2C1=O", "cytotoxicity call": "inactive"},
      {"molecule": "C[C@@H]1CN([C@@H](C)CO)C(=O)c2cc(NC(=O)Nc3ccc(F)cc3)ccc2O[C@@H]1CN(C)CC1CCCCC1", "cytotoxicity call": "inactive"},
      {"molecule": "CN1CCC(=C2c3ccccc3CCc3sccc32)CC1.O=C(O)CC(O)C(=O)O", "cytotoxicity call": "inactive"},
      {"molecule": "C[C@@H]1CN([C@@H](C)CO)C(=O)c2cc(NC(=O)Nc3ccc4c(c3)OCO4)ccc2O[C@@H](C)CCCCO[C@H]1CN(C)C(=O)Nc1ccc(C(F)(F)F)cc1", "cytotoxicity call": "inactive"},
      {"molecule": "C[C@H](CO)N1C[C@H](C)[C@H](CN(C)Cc2ccc(Oc3ccccc3)cc2)Oc2ccc(NC(=O)Nc3ccc(C(F)(F)F)cc3)cc2C1=O", "cytotoxicity call": "active"},
      {"molecule": "COc1ccc(NC(=O)Nc2ccc3c(c2)CC(=O)N([C@@H](C)CO)C[C@@H](C)[C@H](CN(C)Cc2ccc(C(F)(F)F)cc2)O3)cc1", "cytotoxicity call": "active"},
      {"molecule": "C[C@H](CO)N1C[C@H](C)[C@@H](CN(C)Cc2ccccc2)Oc2ccc(NC(=O)CCCCCC(=O)Nc3ccccc3N)cc2C1=O", "cytotoxicity call": "inactive"},
      {"molecule": "COCCOC(=O)N1C(=O)[C@@]2(c3cc(C#CC4=CCCCC4)ccc31)[C@H](c1ccccc1OCCO)N1[C@H](c3ccccc3)[C@H](c3ccccc3)OC(=O)[C@H]1[C@@H]2C(=O)N1CCc2cc(OC)c(OC)cc2C1", "cytotoxicity call": "inactive"},
      {"molecule": "COc1ccc(S(=O)(=O)N(C)C[C@H]2OCCCC[C@@H](C)Oc3ccc(NS(=O)(=O)c4cn(C)cn4)cc3C(=O)N([C@@H](C)CO)C[C@@H]2C)cc1", "cytotoxicity call": "inactive"},
      {"molecule": "COC(=O)[C@H](Cc1ccccc1)N1C[C@](C)(OC(C)C)O[C@@H](CCn2cc(COc3ccccc3/C=C(C)/C=C/C(=O)NO)nn2)[C@@H]1/C=C/C1CC1", "cytotoxicity call": "inactive"},
      {"molecule": "COc1ccccc1CN1C(=O)c2ccccc2[C@@]2(Cc3ccccc3N(C(C)C)C2=O)[C@@H]1c1ccc(CO)cc1", "cytotoxicity call": "inactive"},
      {"molecule": "C[C@@H]1CN([C@@H](C)CO)C(=O)c2cc(NS(=O)(=O)c3ccc(F)cc3)ccc2O[C@@H]1CN(C)C(=O)Nc1cccc2ccccc12", "cytotoxicity call": "inactive"},
      {"molecule": "COc1ccc(S(=O)(=O)N(C)C[C@H]2Oc3cc(-c4ccccc4OC)ccc3S(=O)(=O)N([C@H](C)CO)C[C@H]2C)cc1", "cytotoxicity call": "active"},
      {"molecule": "CC1OC(OC2C(O)CC(OC3C(O)CC(OC4CCC5(C)C(CCC6C5CC(O)C5(C)C(C7=CC(=O)OC7)CCC65O)C4)OC3C)OC2C)CC(O)C1O", "note": "(stereo unspecified)", "cytotoxicity call": "active"},
      {"molecule": "CC1(C)[C@H]2C[C@@H](O[C@H]3O[C@@H](CO)[C@@H](O)[C@@H](O)[C@@H]3O)[C@@]1(C)C[C@@H]2O", "cytotoxicity call": "inactive"},
      {"molecule": "C[C@@H]1CCCCO[C@@H](CN(C)S(=O)(=O)c2cccs2)[C@H](C)CN([C@@H](C)CO)C(=O)c2cc(NC(=O)Nc3ccccc3)ccc2O1", "cytotoxicity call": "inactive"},
      {"molecule": "NCc1ccncc1", "cytotoxicity call": "inactive"},
      {"molecule": "Cc1noc(C)c1NC(=O)N[C@H]1C=C[C@@H](CC(=O)N2CCN(C)CC2)O[C@@H]1CO", "cytotoxicity call": "inactive"},
      {"molecule": "COc1ccc(S(=O)(=O)Nc2cccc3c2O[C@H](CN(C)S(C)(=O)=O)[C@H](C)CN([C@H](C)CO)C3=O)cc1", "cytotoxicity call": "inactive"},
      {"molecule": "COc1ccc(S(=O)(=O)Nc2ccc3c(c2)C(=O)N([C@@H](C)CO)C[C@@H](C)[C@H](CN(C)C(=O)Nc2ccc(C(F)(F)F)cc2)OCCCC[C@H](C)O3)cc1", "cytotoxicity call": "inactive"},
      {"molecule": "Cc1ccc(S(=O)(=O)N(C)C[C@H]2Oc3ccc(NS(=O)(=O)c4cccs4)cc3C(=O)N([C@@H](C)CO)C[C@@H]2C)cc1", "cytotoxicity call": "inactive"},
      {"molecule": "COc1ccc(S(=O)(=O)N(C)C[C@@H]2OCCCC[C@H](C)Oc3ccc(NC(=O)Nc4ccc(C(F)(F)F)cc4)cc3C(=O)N([C@H](C)CO)C[C@@H]2C)cc1", "cytotoxicity call": "inactive"},
      {"molecule": "COc1ccc(S(=O)(=O)N(C)C[C@@H]2Oc3c(NC(=O)Nc4cccc5ccccc45)cccc3C(=O)N([C@@H](C)CO)C[C@H]2C)cc1", "cytotoxicity call": "inactive"},
      {"molecule": "C[C@@H]1CCCCO[C@@H](CN(C)C(=O)Nc2ccc(C(F)(F)F)cc2)[C@H](C)CN([C@H](C)CO)C(=O)c2cc(N(C)C)ccc2O1", "cytotoxicity call": "active"},
      {"molecule": "CCS(=O)(=O)N1Cc2nccn2C[C@H](Cn2ncccc2=O)C1", "cytotoxicity call": "inactive"},
      {"molecule": "CO[C@@H]1CN(C)C(=O)c2ccc(NS(=O)(=O)CC(F)(F)F)cc2OC[C@@H](C)N(C(=O)c2ccc3c(c2)OCO3)C[C@@H]1C", "cytotoxicity call": "inactive"},
      {"molecule": "C[C@H]1CN([C@@H](C)CO)C(=O)Cc2cc(NC(=O)CCN3CCOCC3)ccc2O[C@@H]1CN(C)Cc1ccncc1", "cytotoxicity call": "inactive"},
      {"molecule": "CC(=O)O[C@@H](C)C[N+](C)(C)C", "cytotoxicity call": "inactive"},
      {"molecule": "C[C@H](CO)N1C[C@H](C)[C@H](CN(C)Cc2ccc(-c3ccccc3)cc2)Oc2ccc(NC(=O)Nc3ccccc3)cc2C1=O", "cytotoxicity call": "inactive"},
      {"molecule": "C[C@H]1CN([C@@H](C)CO)C(=O)c2cc(NC(=O)Cc3ccccc3)ccc2O[C@H]1CN(C)Cc1ccc(Oc2ccccc2)cc1", "cytotoxicity call": "inactive"},
      {"molecule": "C[C@@H]1CN([C@H](C)CO)C(=O)c2cc(NC(=O)CCCCCC(=O)Nc3ccccc3N)ccc2O[C@@H]1CN(C)Cc1ccccc1", "cytotoxicity call": "inactive"},
      {"molecule": "CC(=O)O[C@@H]1[C@H](OC(C)=O)N(C(C)=O)C(=O)N1C(C)=O", "cytotoxicity call": "inactive"},
      {"molecule": "C[C@@H]1CN([C@@H](C)CO)S(=O)(=O)c2ccc(C#Cc3ccc(F)cc3)cc2O[C@@H]1CN(C)S(=O)(=O)c1ccc(F)cc1", "cytotoxicity call": "inactive"},
      {"molecule": "CC(=O)[C@]1(O)Cc2c(O)c3c(c(O)c2[C@@H](O[C@@H]2C[C@@H](N)[C@H](O)[C@@H](C)O2)C1)C(=O)c1c(O)cccc1C3=O", "cytotoxicity call": "active"},
      {"molecule": "COc1ccc(S(=O)(=O)N(C)C[C@@H]2Oc3c(NC(=O)Nc4cccc5ccccc45)cccc3C(=O)N([C@H](C)CO)C[C@H]2C)cc1", "cytotoxicity call": "active"},
      {"molecule": "Cc1noc(C)c1NC(=O)Nc1cccc2c1O[C@H](CN(C)S(=O)(=O)c1cn(C)cn1)[C@@H](C)CN([C@H](C)CO)C2=O", "cytotoxicity call": "inactive"},
      {"molecule": "CN(C)Cc1cn(CC[C@@H]2CC[C@H](N)[C@@H](CO)O2)nn1", "cytotoxicity call": "inactive"},
      {"molecule": "C[C@@H]1CN([C@H](C)CO)C(=O)c2c(c3ccccc3n2C)-c2ccccc2CO[C@H]1CN(C)Cc1ccccc1", "cytotoxicity call": "active"},
      {"molecule": "CC(C)c1c(C(=O)Nc2ccccc2)c(-c2ccccc2)c(-c2ccc(F)cc2)n1CC[C@@H](O)C[C@@H](O)CC(=O)O", "cytotoxicity call": "inactive"},
      {"molecule": "O=C(C[C@@H]1C[C@@H]2c3cc(NC(=O)C4CCOCC4)ccc3O[C@@H]2[C@@H](CO)O1)NCCN1CCCCC1", "cytotoxicity call": "inactive"},
      {"molecule": "C[C@H](CO)N1C[C@H](C)[C@H](CN(C)Cc2ccccc2)OCCCC[C@H](C)Oc2ccc(NC(=O)NC3CCCCC3)cc2C1=O", "cytotoxicity call": "inactive"},
      {"molecule": "CC(=O)c1ccccc1OC[C@@H](O)CN(CCO)CCO", "cytotoxicity call": "inactive"},
      {"molecule": "COCCOC(=O)N1C(=O)[C@@]2(c3cc(C#CCCO)ccc31)[C@H](c1ccccc1OCCO)N1[C@H](c3ccccc3)[C@H](c3ccccc3)OC(=O)[C@H]1[C@@H]2C(=O)N1CCc2cc(OC)c(OC)cc2C1", "cytotoxicity call": "inactive"},
      {"molecule": "COc1ccc(S(=O)(=O)N(C)C[C@H]2Oc3ccc(NS(=O)(=O)c4c(C)noc4C)cc3CC(=O)N([C@H](C)CO)C[C@@H]2C)cc1", "cytotoxicity call": "inactive"},
      {"molecule": "NCC[C@H]1CC[C@H](NC(=O)C2CCC2)[C@@H](CO)O1", "cytotoxicity call": "inactive"},
      {"molecule": "CCOC(=O)[C@H](C(C)=O)[C@H]1CCS(=O)(=O)C1", "cytotoxicity call": "inactive"},
      {"molecule": "C[C@@H]1CN([C@@H](C)CO)S(=O)(=O)c2ccc(-c3cccnc3)cc2O[C@H]1CN(C)C(=O)c1cccc(F)c1", "cytotoxicity call": "inactive"},
      {"molecule": "C[C@@H]1CN([C@@H](C)CO)C(=O)c2cc(NC(=O)Nc3ccc(C(F)(F)F)cc3)ccc2O[C@@H]1CN(C)C(=O)Nc1ccc(F)cc1", "cytotoxicity call": "active"},
      {"molecule": "Cc1noc(C)c1NC(=O)N(C)C[C@H]1Oc2ccc(NC(=O)Nc3cccc4ccccc34)cc2CC(=O)N([C@@H](C)CO)C[C@H]1C", "cytotoxicity call": "inactive"},
      {"molecule": "O=c1cc(-c2ccccc2)oc2cc(O)ccc12", "cytotoxicity call": "inactive"},
      {"molecule": "C[C@@H]1CN([C@@H](C)CO)C(=O)c2cc(C#CCN(C)C)cnc2O[C@H]1CN(C)Cc1ccc(C(=O)O)cc1", "cytotoxicity call": "inactive"},
      {"molecule": "C[C@@H]1CN([C@H](C)CO)C(=O)CCCn2nncc2CO[C@@H]1CN(C)S(=O)(=O)c1cccc(C#N)c1", "cytotoxicity call": "inactive"},
      {"molecule": "C#CC1(O)CCC2C3CCC4=CCCCC4C3CCC21C", "note": "(stereo unspecified)", "cytotoxicity call": "active"},
      {"molecule": "Cc1noc(C)c1NC(=O)Nc1ccc2c(c1)C(=O)N([C@H](C)CO)C[C@@H](C)[C@@H](CN(C)CC1CCCCC1)OCCCC[C@H](C)O2", "cytotoxicity call": "inactive"},
      {"molecule": "CNC[C@@H]1OCCCC[C@@H](C)Oc2ccc(NS(=O)(=O)c3cn(C)cn3)cc2C(=O)N([C@@H](C)CO)C[C@@H]1C", "cytotoxicity call": "inactive"},
      {"molecule": "C[C@H](CO)N1C[C@H](C)[C@H](CN(C)Cc2ccc(C(=O)Nc3ccccc3N)cc2)OCc2cnnn2CCCC1=O", "cytotoxicity call": "inactive"},
      {"molecule": "C[C@H](NC(=O)[C@H]1N[C@H]2c3ccc(-c4ccc(C(=O)N(C)C)cc4)c(=O)n3C[C@H]2[C@@H]1CO)c1ccccc1", "cytotoxicity call": "inactive"},
      {"molecule": "Nc1ccccc1C(=O)N[C@H]1CCCCNC1=O", "cytotoxicity call": "inactive"}
    ]}
  ]
}
